# Results: the supplement of paper PMC10981050
# Several values for one entry are separate records, joined by “and”; a condition that tells them apart may be missing. Equal entries are not always repeated. Structures can show the parent of a compound that is named as a salt.
# Tests used:
# Experiment in all cases: cell viability relative to vehicle control; higher = less cytotoxic
# Settings in all cases: 10 µM
# [1] = test system: K562
# How it was run: (§1)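 After removal of identity-inconsistent compounds, the Selleck bioactive, kinase and epigenetic probe libraries were screened on CRISPR-edited mutant clones and isogenic wild-type clones of four leukaemia lines. Plates were 384-well, each well holding 2000 cells in 50 µL medium and receiving a single 10 µM acoustically dispensed dose. CellTiter-Glo luminescence was read 48 h later, after the supernatant was taken off. Genedata Screener was used to express viability as percent of the on-plate vehicle control.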
# [2] = test system: MARIMO
# How it was run: as §1
# [3] = test system: MOLM14
# How it was run: as §1
# [4] = test system: OCI-AML2
# How it was run: as §1
Structure (SMILES),cell viability ([1]; SRSF2 genotype: SRSF2 P95H/wt),cell viability ([1]; SRSF2 genotype: SRSF2 wt/wt),cell viability ([2]; SRSF2 genotype: SRSF2 P95H/wt),cell viability ([2]; SRSF2 genotype: SRSF2 wt/wt),cell viability ([3]; SRSF2 genotype: SRSF2 P95H/wt),cell viability ([3]; SRSF2 genotype: SRSF2 wt/wt),cell viability ([4]; SRSF2 genotype: P95H/wt),cell viability ([4]; SRSF2 genotype: wt/wt)
O=C(O)Cn1nnc(-c2cc(N3CCC(Oc4cc(F)ccc4Br)CC3)no2)n1,106% and 102%,110%,101%,104%,103%,103%,101%,103%
Cc1ccc(C(C)C)c(O)c1 [Thymol],96.2% and 91.7%,99%,97.9%,102%,97.1%,105%,98.3%,101%
O=C(NC1CCN(CCCCC2(C(=O)NCC(F)(F)F)c3ccccc3-c3ccccc32)CC1)c1ccccc1-c1ccc(C(F)(F)F)cc1 [Lomitapide],0.51% and 0.47%,0.4%,0.42%,0.43%,0.37%,0.37%,0.35%,0.46%
O=c1c2cc(O)c(O)cc2oc2cc(O)c([C@@H]3O[C@H](CO)[C@@H](O)[C@H](O)[C@H]3O)c(O)c12 [Mangiferin],106% and 96.7%,99.3%,97.7%,104%,103%,104%,86.5%,102%
Cc1ccc(NCCN(C)CCNc2ccnc3cc(Cl)ccc23)c2c(=O)c3ccccc3sc12,75.8% and 92.5%,76.6%,78%,88.2%,81%,79.7%,85.9%,84%
O=C(Nc1cccc(C2=NCCN2)c1)Nc1cccc(C2=NCCN2)c1 [Imidocarb dipropionate],98.4% and 92.2%,95.3%,91.5%,103%,80.2%,87.7%,88.6%,89.4%
C[C@H]1COc2c(N3CCN(C)CC3)c(F)cc3c(=O)c(C(=O)O)cn1c23 [Levofloxacin hydrate],93.5% and 91%,95.8%,94.3%,98.4%,97.2%,97.9%,93.3%,92.1%
CO/N=C(\C(=O)N[C@@H]1C(=O)N2C(C(=O)O)=C(CSC(=O)c3ccco3)CS[C@H]12)c1csc(N)n1 [Ceftiofur],108%,103%,110%,109%,97%,108%,112%,105%
Oc1ccc([C@H]2COc3cc(O)ccc3C2)cc1 [Equol],90.4% and 101%,103%,99.9%,104%,95.2%,104%,92%,88.4%
COC(=O)C1=C(C)NC(C)=C(C(=O)OC(C)C)C1c1cccc2nonc12 (stereo unspecified) [Isradipine (Dynacirc)],95.3% and 96.5%,97.3%,99.4%,103%,101%,100%,93.2%,99.5%
CN[C@H]1C(=O)N[C@@H]2Cc3ccc(cc3)Oc3cc4cc(c3O[C@@H]3O[C@H](C(=O)O)[C@@H](O)[C@H](O)[C@H]3NC(=O)CCCCCCCCC(C)C)Oc3ccc(cc3Cl)[C@@H](O)[C@@H]3NC(=O)[C@H](NC(=O)[C@@H]4NC(=O)[C@@H](NC2=O)c2cc(cc(O)c2Cl)Oc2cc1ccc2O)c1ccc(O)c(c1)-c1c(O[C@H]2O[C@H](CO)[C@@H](O)[C@H](O)[C@@H]2O)cc(O)cc1[C@@H](C(=O)NCCCN(C)C)NC3=O [Dalbavancin],97.1% and 89.6%,94.9%,95.8%,103%,96.6%,97.9%,86.5%,106%
C[C@@H]1COCCN1c1cc(C2(S(C)(=O)=O)CC2)nc(-c2cccc3[nH]ccc23)n1,8.63% and 11.6%,8.6%,20.2%,18%,22.2%,7.72%,16.2%,18.7%
CO[C@H]1O[C@@H]2O[C@@]3(C)CC[C@H]4[C@H](C)CC[C@@H]([C@H]1C)[C@@]24OO3 [Artemether],84.4% and 83.7%,80.4%,81%,90.5%,85.6%,90.1%,86.3%,86.6%
OCCc1ccc(O)c(O)c1 [Hydroxytyrosol],94.8% and 103%,98.2%,90.5%,103%,97.5%,104%,105%,106%
Cc1noc(-c2ccc(CSCCC(=O)O)cc2)c1NC(=O)OC(C)c1ccccc1Cl (stereo unspecified),106% and 105%,104%,101%,113%,104%,102%,104%,111%
CC1=C(CSC(=S)N2CCCCC2)C(=O)c2ccccc2C1=O [PKM2 inhibitor(compound 3k)],3.74% and 0.42%,8.02%,0.75%,0.85%,0.19%,0.21%,0.2%,1.51%
Cc1cc(O)c2c(c1)C(=O)c1cccc(O)c1C2=O [Chrysophanic acid (Chrysophanol)],100% and 95.6%,100%,96.9%,95.8%,114%,106%,89.2%,83%
CO/N=C(\C(=O)N[C@@H]1C(=O)N2C(C(=O)[O-])=C(C[n+]3cccc4c3CCCC4)CS[C@H]12)c1csc(N)n1 [Cefquinome sulfate],103% and 99.9%,91%,87.5%,100%,86.3%,95.5%,93.9%,91.6%
FC(F)(F)Oc1ccc2nc(-c3ccc(OCCOCCOc4ccc(-c5nc6ccc(OC(F)(F)F)cc6[nH]5)nc4)cn3)[nH]c2c1,52.4% and 53%,56.4%,26.9%,39.3%,50.4%,41.3%,18.4%,24.8%

Structure (SMILES),cell viability ([1]; SRSF2 genotype: SRSF2 P95H/wt),cell viability ([1]; SRSF2 genotype: SRSF2 wt/wt),cell viability ([2]; SRSF2 genotype: SRSF2 P95H/wt),cell viability ([2]; SRSF2 genotype: SRSF2 wt/wt),cell viability ([3]; SRSF2 genotype: SRSF2 P95H/wt),cell viability ([3]; SRSF2 genotype: SRSF2 wt/wt),cell viability ([4]; SRSF2 genotype: P95H/wt),cell viability ([4]; SRSF2 genotype: wt/wt)
CC(C)(C)c1cc(NC(=O)Nc2ccc(-c3cn4c(n3)sc3cc(OCCN5CCOCC5)ccc34)cc2)no1 [Quizartinib (AC220)],105% and 110%,103%,80.1%,82.9%,14.9%,9.61%,36.9%,45.7%
Nc1nc(N)nc(-c2cc(Cl)ccc2Cl)n1 [Irsogladine],95.2% and 105%,97.1%,102%,113%,101%,103%,108%,101%
OC(CNCC(O)C1CCc2cc(F)ccc2O1)C1CCc2cc(F)ccc2O1 (stereo unspecified) [Nebivolol HCl],61.4% and 73%,80.7%,60.4%,60.5%,58.6%,62.5%,50.6%,61.5%
CCOc1ccc(Cc2cc([C@@H]3O[C@H](CO)[C@@H](O)[C@H](O)[C@H]3O)ccc2Cl)cc1 [Dapagliflozin],93.8% and 97.1%,105%,102%,96.9%,95.9%,99.4%,97.7%,105%
"C[C@@H](c1ccc2nccn2c1)n1nnc2ncc(-c3cnn(C)c3)nc21 [Savolitinib(AZD6094, HMPL-504)]",94.1% and 97.5%,104%,94.3%,91%,96.6%,97.2%,90.3%,96.5%
Nc1ccc(S(=O)(=O)Nc2ncccn2)cc1 [Sodium sulfadiazine],98.3% and 99.1%,102%,106%,97.4%,98.1%,102%,109%,96.8%
CC(/C=C/C=C(\C)C(=O)O[C@@H]1O[C@H](CO)[C@@H](O)[C@H](O)[C@H]1O)=C\C=C\C=C(C)\C=C\C=C(/C)C(=O)O[C@@H]1O[C@H](CO[C@@H]2O[C@H](CO)[C@@H](O)[C@H](O)[C@H]2O)[C@@H](O)[C@H](O)[C@H]1O [Crocin II],109% and 106%,99.8%,104%,110%,87.5%,104%,97.4%,106%
COc1cc(CCC(=O)CC(=O)CCc2ccc(O)c(OC)c2)ccc1O [Tetrahydrocurcumin],94.1% and 90.6%,89.2%,90.2%,88.7%,92.8%,94.5%,85.8%,97.3%
O=C(Cc1ccccc1)Nc1nnc(CCSCCc2nnc(NC(=O)Cc3ccccc3)s2)s1,81.3% and 83.7%,88.7%,75.9%,72.4%,82.9%,91.2%,68.5%,78.7%
NC(=O)N1c2ccccc2C=Cc2ccccc21 [Carbamazepine (Carbatrol)],95.3% and 86.7%,90.3%,81.3%,97.6%,88.3%,87.9%,92%,104%
CNC(=O)c1cc(Oc2ccc(NC(=O)Nc3cc(C(C)(C)C)nn3-c3ccc4ncccc4c3)c(F)c2)ccn1 [DCC-2036 (Rebastinib)],28.3% and 35.4%,27.5%,11.8%,4.62%,1.63%,1.54%,3.03%,14%
C[C@@H]1CN(c2c(F)c(N)c3c(=O)c(C(=O)O)cn(C4CC4)c3c2F)C[C@H](C)N1 [Sparfloxacin],103%,108%,99.7%,104%,101%,106%,109%,105%
C=CC(=O)Nc1cccc(Sc2nc(Nc3ccc(N4CCN(C)CC4)cc3)ncc2Cl)c1,12.7% and 13.8%,13.8%,0.51%,9.17%,0.08%,0.12%,0.11%,0.45%
CC(C)(C)NC[C@H](O)COc1nsnc1N1CCOCC1 [Timolol Maleate],98.8% and 98.3%,97.4%,101%,106%,99.3%,103%,103%,109%
Nc1ccn([C@@H]2CS[C@H](CO)O2)c(=O)n1 [Lamivudine (Epivir)],100% and 99.5%,102%,105%,104%,99.8%,105%,106%,114%
NNc1nncc2ccccc12 [Hydralazine hydrochloride],99.2% and 101%,96.3%,97.6%,101%,98.1%,99%,106%,87%
C=C1C(=O)[C@]23[C@H](O)[C@H]1CC[C@H]2[C@@]12CO[C@]3(O)[C@@H](O)[C@@H]1C(C)(C)CC[C@@H]2O [Oridonin (Isodonol)],26.2% and 29.8%,24.2%,37.5%,30.1%,9.97%,3.32%,17.9%,13.2%
CCOC(=O)COc1ccc(/C=C2/SC(=S)NC2=O)cc1OC,90.9% and 94.4%,94.3%,88.8%,101%,2.04%,3.45%,104%,91.8%
